Assay outcomes from PubChem BioAssay.
This is a sample that favours compounds with a hit; in the whole collection about 2.3% have one here.
Pol kappa inh = blocks human DNA polymerase kappa activity; Q9UBT6; purified Pol kappa, fluorescent DNA synthesis assay, 10 min; Potency, µM (series often up to 107 µM), without a hit: top-dose activity, negative = inhibition, most hits filed as inhibitors; 400,000 tested, 0.53% active; AID 588579; further: on the % scale 0 is the no-effect control and ±100 the full control effect
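Pol kappa 10 nM + cpd, 15 min RT; start w/ substrate 50 nM final; fluorescence kinetic read, 0 and 10 min. Neg ctrl: buffer, no enzyme.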
WRN inhibitor = blocks human WRN helicase; Q14191; WRN helicase unwinding, fluorescent forked duplex, kinetic; Potency, µM (series often up to 114 µM), inactives show at the highest dose activity change, negative = inhibition, actives largely listed as inhibitors; 360,000 tested, 0.46% active; further: on the % scale 0 is the no-effect control and ±100 the full control effect; nearly all actives have a fitted effect of over 55% in size
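Kinetic red-fluorescence monitoring (525/598 nm) tracks WRN helicase activity after 100 nM fluorophore-quencher forked duplex and 2 mM ATP are added to 20 nM enzyme pretreated 15 min at room temperature with compound.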
POLH inh = DNA polymerase eta (human) inhibition. Q9Y253. 390,000 tested, 1.2% active. Potency, µM (titrated, usually from 114 µM), inactives show top-dose activity change, negative = inhibition, usual class: inhibitors. recombinant Pol eta, fluorescent DNA replication assay; further: on the % scale 0 is the no-effect control and ±100 the full control effect
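Pol eta (10 nM) was preincubated with compounds for 15 min at room temperature, after which fluorescent replication substrate (50 nM final) was added to start the reaction. Fluorescence was read kinetically at 0 and 10 min.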
Pol beta inh = inhibitors of human DNA polymerase beta; Pol beta primer extension/strand displacement, fluorescence kinetic; Potency, µM (series often up to 114 µM), for the others: top-dose activity change, negative = inhibition, hits mostly inhibitors; 340,000 tested, 1.3% active; AID 485314; further: on the % scale 0 is the no-effect control and ±100 the full control effect
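Enzyme-only controls used 10 nM Pol beta; buffer lacking enzyme served as negative control. Compound preincubated 15 min, then 50 nM substrate added; 0 and 10 min reads at room temperature.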
Pol iota inh = inhibitors of human DNA polymerase iota; Pol iota fluorescent replication assay, 10 min; Q9UNA4; Potency, µM (top dose mostly 115 µM), for the others: at the highest dose activity, negative = inhibition, usual class: inhibitors; 390,000 tested, 1% active
Target sequence (Q9UNA4 whole entry, looked up): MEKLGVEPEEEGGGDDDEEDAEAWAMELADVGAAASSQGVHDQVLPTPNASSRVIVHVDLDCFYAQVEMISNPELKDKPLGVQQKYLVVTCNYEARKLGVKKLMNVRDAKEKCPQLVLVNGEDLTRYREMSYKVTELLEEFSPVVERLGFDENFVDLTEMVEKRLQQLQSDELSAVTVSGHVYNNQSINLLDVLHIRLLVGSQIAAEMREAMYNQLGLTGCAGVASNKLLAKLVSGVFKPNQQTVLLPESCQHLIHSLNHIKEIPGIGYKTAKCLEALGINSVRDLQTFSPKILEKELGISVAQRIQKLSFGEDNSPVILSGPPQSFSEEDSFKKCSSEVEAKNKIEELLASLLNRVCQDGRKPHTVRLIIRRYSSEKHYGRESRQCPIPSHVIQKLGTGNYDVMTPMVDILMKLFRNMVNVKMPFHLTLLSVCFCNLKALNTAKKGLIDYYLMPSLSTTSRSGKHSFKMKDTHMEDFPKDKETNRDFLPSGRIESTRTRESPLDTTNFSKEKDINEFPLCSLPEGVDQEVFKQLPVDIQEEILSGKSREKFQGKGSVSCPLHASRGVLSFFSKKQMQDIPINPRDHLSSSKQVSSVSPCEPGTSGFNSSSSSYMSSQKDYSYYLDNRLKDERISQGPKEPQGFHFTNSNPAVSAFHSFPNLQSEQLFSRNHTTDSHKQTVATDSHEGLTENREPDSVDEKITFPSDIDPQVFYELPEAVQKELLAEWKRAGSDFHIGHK
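Pol iota at 10 nM preincubated 15 min with compounds at room temperature; reaction started with fluorescent substrate, 50 nM final. Fluorescence read kinetically at 0 and 10 min; buffer-only wells as negative control.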
Numbers without * were called inactive; ? = inconclusive; . = no result given; [ ] = another dose, or the depositor's remark. The call rests on the fitted dose curve; in most records, active means well fitted curve in the direction sought with a large enough effect; inconclusive means small, poorly fitted or top-dose-only effect, or another doubt; inactive means no such curve, though single readings can be large; an effect the other way counts as inactive or inconclusive. Potency means the concentration at half of the fitted maximal effect.

SMILES | Pol kappa inh | WRN inhibitor | POLH inh | Pol beta inh | Pol iota inh
Cc1c(/C=C(\C#N)C(=O)Nc2cccc(Cl)c2)c2ccccc2n1Cc1ccccc1 | -4% | . | -29% | ? | 19%
O=C(CCCOc1ccccc1)N1CCN(c2ccc(F)cc2)CC1 | -10% | -1% | -4% | 100µM* | 12%
O=C(CSc1nc(-c2ccco2)nc2cc(=O)[nH]n12)Nc1ccccc1F | -29% | . | -4% | ? | ?
C=CCn1c(COc2cccc(C)c2)nnc1SCC(=O)NC(=O)NCc1ccco1 | ? | -8%[11.6 µM] | ? | 20µM* | 71µM*
O=C1CC(=O)N(CCNc2ncc(C(F)(F)F)cc2Cl)C(=O)N1 | ? | -1%[57.1 µM] | -13% | 56µM* | 25µM*
O=c1c2cc3c(cc2n(Cc2ccc(F)cc2)c(=O)n1Cc1nc(-c2ccccc2)no1)OCO3 | -3% | . | 2% | -1% | 10%
C=C1C=C(C)n2ncc(C(=O)NCCCCCC)c2N1 | 2% | . | . | . | 28%
O=C(O)c1c2c(nc3ccc(Cl)cc13)CCC2 | -25% | -3%[11.6 µM] | ? | 16µM* | 20%
Cc1cc(C(=O)O)ccc1-n1c(C)cc(/C=C2\SC(=O)NC2=O)c1C | -27% | -6%[11.6 µM] | 50µM* | ? | ?
C=CCn1c(COc2cccc(C)c2)nnc1SCC(=O)c1c(N)n(C)c(=O)n(C)c1=O | 4% | 1% | -15% | . | 29%
Cc1cc(C)c(S(=O)(=O)Nc2ccc(O)cc2)cc1C | -6% | 1% | -6% | 12% | 8%
CC(=O)c1ccc(NC(=O)c2ccc3snnc3c2)cc1 | -14% | -17% | ? | 25µM* | ?
COc1ccc(NC(=O)CCCc2nnc3n(C(C)C)c(=O)c4sccc4n23)cc1Cl | 10% | . | -19% | 0% | 18%
O=c1oc(-c2ccc(O)c(O)c2)cc2cccc(O)c12 | ? | ? | 35µM* | . | ?
N[C@@]1(C(=O)O)CN[C@@H](C(=O)O)C1 | 2%[19.4 µM] | . | . | . | .
CC(=O)Oc1ccc(-c2nc(-c3ccccc3)no2)cc1 | -10% | . | . | . | 8%
Cc1cc(C)c2oc(-c3ccc(C)c(NC(=O)/C=C/c4ccco4)c3)nc2c1 | -38% | . | ? | ? | 22µM*
CC(C)(C)NC(=O)COC(=O)c1cc(F)c(F)cc1Cl | -7% | -2% | -4% | 1% | 19%
Nc1c(C(=O)Nc2nccs2)sc2nc(-c3cccs3)cc(C(F)(F)F)c12 | 1% | -10% | ? | 45µM* | -12%
COc1cc([N+](=O)[O-])ccc1-c1ccc(/C=N/NC(N)=O)o1 | -13% | 17% | 9% | ? | 89µM*
Nc1cc2sc(-c3ccc(C(=O)O)cc3)nc2cc1Cl | -31% | -26% | 32µM* | ? | ?
O=c1cc(CSc2nnc(-c3cccs3)n2Cc2ccccc2)nc2sc3ccccc3n12 | 79µM* | -9% | ? | 10µM* | 13µM*
CCN(C(=O)C(=O)c1c(C)[nH]c2ccccc12)c1ccccc1 | 6% | . | . | . | 2%
CCCCCCCCCCCCN1[C@@H](CC(=O)O)c2cc(C(F)(F)F)ccc2S1(=O)=O | ? | -31% | 45µM* | . | ?
